Active and inactive are the calls of the source. How the calls were made is not given here.
Assay: GFP fluorescence signal inhibitors, dose response, artefact control, biochemical, plate reader, dry powder (AID 493243)
Settings: GFP fluorescence counter-screen; series mostly up to 35 µM

SMILES	AC50
Cc1oc2c(c1C(=O)NCc1ccccn1)C(=O)c1ccccc1C2=O	1.04 µM (active)
Nc1cn(-c2ccccc2)nc1-c1ccc(F)cc1	inactive
Cc1ccccc1-n1ncc2c([N+](=O)[O-])cc([N+](=O)[O-])cc21	9.4 µM (active)
Cc1oc2c(c1C(=O)NCc1cccnc1)C(=O)c1ccccc1C2=O	3.57 µM (active)
Cn1nc(-c2ccccn2)nc2c(=O)n(C)c(=O)nc1-2	0.752 µM (active)
